The values that follow come from PubChem BioAssay (EPA / NIEHS).

Broadly, the AC50 is the concentration at which the activity in the assay is half-maximal.

Results filed as inconclusive are left out. More than one record can exist for a structure, and the calls need not agree. Calls of active or inactive are those of the source. Rule for the calls: active = hit-call score of the fitted dose curve at least 0.9, where 1 is the maximum; inconclusive = response in the unintended direction; inactive = score below 0.9.

Retinoic acid receptor RXR-alpha (Homo sapiens), sequence (P19793 whole entry, looked up, the tested form may be a part): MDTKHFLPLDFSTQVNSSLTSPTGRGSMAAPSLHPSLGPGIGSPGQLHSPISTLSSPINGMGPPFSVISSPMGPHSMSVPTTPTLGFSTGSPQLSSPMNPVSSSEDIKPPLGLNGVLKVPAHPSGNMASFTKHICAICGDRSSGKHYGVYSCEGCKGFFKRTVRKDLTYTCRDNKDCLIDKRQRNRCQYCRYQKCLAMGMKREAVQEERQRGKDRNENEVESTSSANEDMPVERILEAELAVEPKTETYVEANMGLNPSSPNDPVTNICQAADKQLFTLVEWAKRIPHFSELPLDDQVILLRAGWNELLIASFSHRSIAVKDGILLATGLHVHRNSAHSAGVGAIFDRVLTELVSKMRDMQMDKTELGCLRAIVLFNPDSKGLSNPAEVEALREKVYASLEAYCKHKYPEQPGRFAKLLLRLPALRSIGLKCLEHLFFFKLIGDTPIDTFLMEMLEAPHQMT

For this test, the target named is Retinoic acid receptor RXR-alpha (Homo sapiens) (UniProt P19793). The test is described as follows: OT_NURR1_NURR1RXRa_0480: Odyssey Thera (OT) 8-hour HEK293T Protein Complementation Assay for Nurr1/retinoid X receptor (RXR) (AID 2283385). As to the method:
OT_NURR1_NURR1RXRa_0480 is a cell-based assay that uses HEK293T, a human kidney cell line, with measurements taken at 8 hours after chemical dosing in a 384-well plate.OT_NURR1_NURR1RXRa_0480 is one of one assay component(s) measured or calculated from the OT_NURR1_NURR1RXRa_0480 assay. It is designed to make measurements of protein fragment complementation, a form of binding reporter, as detected with fluorescence intensity signals by Protein-fragment Complementation technology.Data from the assay component OT_NURR1_NURR1RXRa_0480 was analyzed into 1 assay endpoint. This assay endpoint, OT_NURR1_NURR1RXRa_0480, was analyzed in the positive analysis fitting direction relative to DMSO as the negative control and baseline of activity. Using a type of binding reporter, measures of receptor for gain-of-signal activity can be used to understand the binding at the pathway-level as they relate to the gene RXRA. Furthermore, this assay endpoint can be referred to as a primary readout, because the performed assay has only produced 1 assay endpoint. To generalize the intended target to other relatable targets, this assay endpoint is annotated to the nuclear receptor intended target family, where the subfamily is non-steroidal.
Protein-fragment complementation assay, or PCA, is a method for the identification and quantification of protein-protein interactions. In the PCA, the proteins of interest ("bait" and "prey") are each covalently linked to fragments of a third protein (e.g. DHFR, which acts as a "reporter"). Interaction between the bait and the prey proteins brings the fragments of the reporter protein in close proximity to allow them to form a functional reporter protein whose activity can be measured.
In the case of `CCCCOCC1CO1` (stereo not given), the outcome was inactive.

For the compound `Cc1ccc(O)cc1C`, the compound was classed as inactive.

Take `CO/N=C(/C(=O)OC)c1ccccc1COc1ccccc1C`: the outcome was inactive.

In the case of `c1ccc2c(c1)Nc1ccccc1S2`, the compound was classed as inactive.

In the case of `O=P1(N(CCCl)CCCl)NCCCO1` (stereo not given), the result was inactive.

On to `CCCCC(CC)COC(=O)c1c(Br)c(Br)c(Br)c(Br)c1C(=O)OCC(CC)CCCC` (stereo not given), for which the outcome was inactive.

Take `CCN(CC)c1ccccc1`: the result was inactive.

`CSC(C)(C)C=NO`: the compound was called inactive.

On to `O=P(OCC(Br)CBr)(OCC(Br)CBr)OCC(Br)CBr` (stereo not given), for which the call was inactive.

Consider `O=C(O)C(Cl)Cl`, for which the result was inactive.

For `COCCOCCO`, the call was inactive.

With `CCCCC(CC)COP(=O)(Oc1ccccc1)Oc1ccccc1` (stereo not given), the outcome was inactive.

Regarding `O=C(O)CF`, the compound was called inactive.

In the case of `O=[N+]([O-])c1ccc(Cl)c(Cl)c1`, the compound was classed as inactive.

For the compound `O=NN1CCCC1`, the result was inactive.

`CCOP(=S)(OCC)SCSCC`: the result was inactive.

For `OCC1CO1` (stereo not given), the outcome was inactive.

On to `CCCCOCCOP(=O)(OCCOCCCC)OCCOCCCC`, for which the result was inactive.

In the case of `CCCCc1ccc(O)cc1`, the result was inactive.

For the compound `CCCCN(CCCC)N=O`, the compound was called inactive.

On to `CCOc1ccc(C(C)(C)COCc2cccc(Oc3ccccc3)c2)cc1`, for which the compound was called inactive.

For `CCCCCCCc1ccc(O)cc1`, the compound was called inactive and the AC50 was 50 µM (active).

Turning to `CCC(C)(C)c1ccc(O)cc1`, the result was inactive.

For `O=P(Oc1ccccc1)(Oc1ccccc1)Oc1ccccc1`, the compound was classed as inactive.

With `c1ccc(OP(Oc2ccccc2)Oc2ccccc2)cc1`, the call was inactive.

For the compound `CCCCN(CCCC)SN(C)C(=O)Oc1cccc2c1OC(C)(C)C2`, the half-maximal activity concentration (AC50) was 86.2 µM (active) and the compound was called inactive.

Take `CCNc1nc(Cl)nc(NC(C)(C)C)n1`: the call was inactive.

As to `CC(C)(C)c1ccc(O)cc1`, the outcome was inactive.

Turning to `c1cc2c3c(cccc3c1)CC2`, the compound was called inactive.

Take `O=C(CBr)OCc1ccccc1`: the compound was called inactive.

With `O=S1(=O)OCC2C(CO1)C1(Cl)C(Cl)=C(Cl)C2(Cl)C1(Cl)Cl` (stereo not given), the result was inactive.

For `CCC1(c2ccccc2)C(=O)N=C(O)NC1=O` (stereo not given), the compound was classed as inactive.

`CN(C)C(=O)Cl`: the call was inactive.

In the case of `Cc1ccc([N+](=O)[O-])cc1C`, the result was inactive.

In the case of `CCCN(CCC)c1c([N+](=O)[O-])cc(C(C)C)cc1[N+](=O)[O-]`, the result was inactive and the AC50 is 75.7 µM (active).

In the case of `Nc1cc2c3c(c1)C(c1ccccc1)=N[C@@H](NC(=O)c1cccnc1)C(=O)N3CC2`, the AC50 is 50 µM (active).

Regarding `FC(F)(F)c1ccc(Cl)cc1`, the compound was classed as inactive.
